biological target: PLEKHN1; assay: pooled miR-30 sensor sort-seq; sequence = guide strand; details: shRNA

Which sensor-assay potency score (higher = more potent) does the source give for TAGCTCCAGGTAGCAGTCGCTG here?
The sensor-assay potency score (higher = more potent) was -1.67.

Which sensor-assay potency score (higher = more potent) does the source give for TTTCTGGAGAAGGAGGCCCGGA here?
The sensor-assay potency score (higher = more potent) was -1.45.

For TCCAGGTCCAGGATGTCCGTGC, which sensor-assay potency score (higher = more potent) is on record?
The sensor-assay potency score (higher = more potent) was -1.12.

How did the sensor-assay potency score (higher = more potent) turn out when TGACCGTAGTCCTCGTAGCTGG was run?
Its sensor-assay potency score (higher = more potent) is -1.04.

With TGAAATGTGAGTCCTTCCGAGC as the sequence, how does the sensor-assay potency score (higher = more potent) read?
The sensor-assay potency score (higher = more potent) was -1.13.

How did the sensor-assay potency score (higher = more potent) turn out when TAGCTGGCGCACACCACGCGGA was run?
The sensor-assay potency score (higher = more potent) was -1.23.

TCGCTGGTTCTCCAGGTCCAGG was tested. Which sensor-assay potency score (higher = more potent) did it give?
The sensor-assay potency score (higher = more potent) was -2.

TAGTGGAAGAGCTTGTTGGCGG was tested. Which sensor-assay potency score (higher = more potent) did it give?
Its sensor-assay potency score (higher = more potent) is -0.587.

biological target: PLK1S1; assay: as above; details: shRNA

How did the sensor-assay potency score (higher = more potent) turn out when TTTGAGCATAGCATCTTCTTAA was run?
Its sensor-assay potency score (higher = more potent) is -0.677.

How did the sensor-assay potency score (higher = more potent) turn out when TTGAGTCTCATATTCGAGCTTC was run?
The sensor-assay potency score (higher = more potent) was 0.47.

How did the sensor-assay potency score (higher = more potent) turn out when TTGTACTACACAGCTGTCTGTC was run?
Its sensor-assay potency score (higher = more potent) is -0.193.

For TATTTCAGCTTAACTCTGCATG, which sensor-assay potency score (higher = more potent) is on record?
Its sensor-assay potency score (higher = more potent) is -0.461.

TTCAGATTCACATATTTCCTTC was tested. Which sensor-assay potency score (higher = more potent) did it give?
The sensor-assay potency score (higher = more potent) was -0.129.

For TTGGTTTCGAGTATGAGCCTTC, which sensor-assay potency score (higher = more potent) is on record?
The sensor-assay potency score (higher = more potent) was 0.232.

Which sensor-assay potency score (higher = more potent) does the source give for TTTGTCTCGAATGCACCGCTGC here?
Its sensor-assay potency score (higher = more potent) is -0.55.

Which sensor-assay potency score (higher = more potent) does the source give for TAGTTTTACATATTTCAGCTTA here?
The sensor-assay potency score (higher = more potent) was -0.42.

With TATTCCACTATTGTCATTCAGA as the sequence, how does the sensor-assay potency score (higher = more potent) read?
The sensor-assay potency score (higher = more potent) was -0.697.

Which sensor-assay potency score (higher = more potent) does the source give for TATTCTGAAACTGGTATCGGAG here?
Its sensor-assay potency score (higher = more potent) is -0.809.

With TAGATGAAAAACTAGCTTCCGA as the sequence, how does the sensor-assay potency score (higher = more potent) read?
Its sensor-assay potency score (higher = more potent) is -0.0275.

biological target: PLN; assay: as above; details: shRNA

With TTGTTTTCCTGTCTGCATGGGA as the sequence, how does the sensor-assay potency score (higher = more potent) read?
Its sensor-assay potency score (higher = more potent) is 0.161.

With TTTGACGTGCTTGTTGAGGCAT as the sequence, how does the sensor-assay potency score (higher = more potent) read?
Its sensor-assay potency score (higher = more potent) is 0.851.

For TTTCACAAAGAAACTCTTCTAC, which sensor-assay potency score (higher = more potent) is on record?
The sensor-assay potency score (higher = more potent) was 0.725.

TATAGCTGAGCGAGTGAGGTAT was tested. Which sensor-assay potency score (higher = more potent) did it give?
Its sensor-assay potency score (higher = more potent) is -0.0267.

For TTAATCTTGACCTTTTCACAAA, which sensor-assay potency score (higher = more potent) is on record?
The sensor-assay potency score (higher = more potent) was -1.35.

Which sensor-assay potency score (higher = more potent) does the source give for TTGAGGCTCTTCTTATAGCTGA here?
Its sensor-assay potency score (higher = more potent) is -0.603.

TAGCTTTTGACGTGCTTGTTGA was tested. Which sensor-assay potency score (higher = more potent) did it give?
Its sensor-assay potency score (higher = more potent) is -0.611.

Which sensor-assay potency score (higher = more potent) does the source give for TTGACGTGCTTGTTGAGGCATT here?
The sensor-assay potency score (higher = more potent) was -0.832.

Which sensor-assay potency score (higher = more potent) does the source give for TTAGTCTTAATCTTGACCTTTT here?
The sensor-assay potency score (higher = more potent) was -0.719.

Which sensor-assay potency score (higher = more potent) does the source give for TAAGATGAGACAGAAATTGATA here?
Its sensor-assay potency score (higher = more potent) is -0.754.

Which sensor-assay potency score (higher = more potent) does the source give for TTTAGTCTTAATCTTGACCTTT here?
Its sensor-assay potency score (higher = more potent) is -0.026.

With TCTGTAGCTTTTGACGTGCTTG as the sequence, how does the sensor-assay potency score (higher = more potent) read?
Its sensor-assay potency score (higher = more potent) is -0.521.

biological target: PLS1; assay: as above; details: shRNA

With TAAATTTTCAGAAATAGTGAAT as the sequence, how does the sensor-assay potency score (higher = more potent) read?
The sensor-assay potency score (higher = more potent) was -0.578.

With TATCTTTGCTTTTTAATTCTTG as the sequence, how does the sensor-assay potency score (higher = more potent) read?
Its sensor-assay potency score (higher = more potent) is -0.576.

TTTATCTGCTTCTTGAAGCATG was tested. Which sensor-assay potency score (higher = more potent) did it give?
Its sensor-assay potency score (higher = more potent) is -0.495.

How did the sensor-assay potency score (higher = more potent) turn out when TTTGCTTTTTAATTCTTGCATT was run?
The sensor-assay potency score (higher = more potent) was -1.04.

For TTTAAGAGTCTGATTGACCCAT, which sensor-assay potency score (higher = more potent) is on record?
Its sensor-assay potency score (higher = more potent) is 0.465.

TGTGCTTATAGATTTATCCTTG was tested. Which sensor-assay potency score (higher = more potent) did it give?
Its sensor-assay potency score (higher = more potent) is 0.0263.

For TTAGTGACACAAACTCTTCAAA, which sensor-assay potency score (higher = more potent) is on record?
The sensor-assay potency score (higher = more potent) was -0.919.

With TTAAGAGTCTGATTGACCCATT as the sequence, how does the sensor-assay potency score (higher = more potent) read?
Its sensor-assay potency score (higher = more potent) is -0.779.

ATTCCTTTCATTTAGGTCCTGC was tested. Which sensor-assay potency score (higher = more potent) did it give?
The sensor-assay potency score (higher = more potent) was 0.408.

Reference: the OligoGym collection
